From PubChem BioAssay (Tox21) come the findings set out here.

Experiment [1] can be described thus: qHTS assay to identify small molecule antagonists of the thyroid receptor (TR) signaling pathway - cell viability counter screen (AID 743064). Note: nearly all actives have a fitted effect of over 50% in size. Note: potency is the fitted concentration of half-maximal effect. Particulars: GH3.TRE-Luc viability, CellTiter-Fluor, 24 h; series mostly up to 70.3 µM. An outline of the steps: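 GH3.TRE-Luc rat pituitary cells carrying a TRE-luciferase reporter were treated with compound plus 1 nM T3 (final) for 23.5 h at 37 °C. Viability was then read in the same wells by CellTiter-Fluor fluorescence after a further 30 min.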

Experiment [2] can be described thus: qHTS assay to identify small molecule antagonists of the estrogen receptor alpha (ER-alpha) signaling pathway using the BG1 cell line - cell viability counter screen (AID 743081).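 Note: compound given together with 17beta-estradiol as the ER stimulus; nearly all actives have a fitted effect of over 45% in size.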 Particulars: BG1Luc4E2 viability, CellTiter-Fluor, 22 h; series mostly up to 70.3 µM. (In qHTS, concentration-response curves come from the screen itself.)
The target in the next experiment is Aromatase (Homo sapiens) (UniProt P11511). The experiment can be described thus: qHTS assay to identify aromatase inhibitors (AID 743083). Note: nearly all actives have a fitted effect of over 55% in size. Note: potency is the fitted concentration of half-maximal effect. Particulars: MCF-7 aro ERE, testosterone-driven ERE luciferase, 24 h; series mostly up to 70.3 µM.
Sequence of Aromatase (Homo sapiens) (P11511 whole entry, looked up): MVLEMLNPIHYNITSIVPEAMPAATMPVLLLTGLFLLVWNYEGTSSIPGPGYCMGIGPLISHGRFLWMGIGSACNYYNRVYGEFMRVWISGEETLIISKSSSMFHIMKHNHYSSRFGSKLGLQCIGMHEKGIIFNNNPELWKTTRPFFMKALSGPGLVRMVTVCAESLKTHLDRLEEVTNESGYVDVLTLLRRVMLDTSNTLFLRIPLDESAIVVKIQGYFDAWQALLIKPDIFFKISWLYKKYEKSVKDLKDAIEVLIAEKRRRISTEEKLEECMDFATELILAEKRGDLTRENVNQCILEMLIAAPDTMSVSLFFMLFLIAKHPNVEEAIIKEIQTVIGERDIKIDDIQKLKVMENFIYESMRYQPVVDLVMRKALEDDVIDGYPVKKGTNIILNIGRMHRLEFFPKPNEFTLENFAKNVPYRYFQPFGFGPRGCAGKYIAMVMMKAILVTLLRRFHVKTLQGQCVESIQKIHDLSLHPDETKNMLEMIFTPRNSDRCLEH
The subject of experiment [3] is thyroid hormone receptor (rat, GH3 cells). The experiment can be described thus: qHTS assay to identify small molecule agonists of the thyroid receptor (TR) signaling pathway (AID 743066; calls by dose curve). Particulars: GH3.TRE-Luc cells, TR agonist luciferase, 24 h; series mostly up to 83.9 µM.
Experiment [4] can be described thus: qHTS assay to identify small molecule antagonists of the estrogen receptor alpha (ER-alpha) signaling pathway - cell viability counter screen (AID 743074; calls by dose curve;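 note: HEK293 cells carrying ER-alpha-UAS-bla reporter stimulated with 17beta-estradiol; nearly all actives have a fitted effect of over 45% in size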; note: potency is the fitted concentration of half-maximal effect). Particulars: ERalpha-bla HEK293 viability, CellTiter-Glo luminescence, 18 h; series mostly up to 69.4 µM.
For experiment [5], the target named is Estrogen receptor (Homo sapiens) (UniProt P03372). The experiment can be described thus: qHTS assay to identify small molecule antagonists of the estrogen receptor alpha (ER-alpha) signaling pathway (AID 743069; active = well fitted curve in the direction sought with a large enough effect in the signal ratio in the repeat runs, not every such curve was filed as active; the % refers to the signal ratio). The note with it: HEK293 ER-alpha-UAS-bla, beta-lactamase ratio, antagonist mode; series mostly up to 69.4 µM. An outline of the steps:
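Reporter cells (ER-alpha-bla, HEK293 background) are conditioned overnight in stripped-serum medium (2% charcoal-stripped FBS). Compound and 17beta-estradiol exposure runs 18 hr at 37C, 5% CO2.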

For experiment [6] the target is unchanged. The experiment can be described thus: qHTS assay to identify small molecule agonists of the estrogen receptor alpha (ER-alpha) signaling pathway (AID 743075; calls by dose curve;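 note: HEK293 GripTite cells with ER-alpha and UAS-driven beta-lactamase reporter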). Particulars: HEK293 ER-alpha-UAS-bla, beta-lactamase FRET ratio, 18 h; series mostly up to 70.1 µM.
The target is the same in experiment [7]. The experiment can be described thus: qHTS assay to identify small molecule agonists of the estrogen receptor alpha (ER-alpha) signaling pathway using the BG1 cell line (AID 743079). Note: nearly all actives have a fitted effect of over 20% in size. The note with it: BG1Luc4E2 cells, ERE-luciferase agonist, 22 h; activation: at 70.3 µM (top of the series).
Experiment [8] in a line: qHTS assay to identify small molecule antagonists of the estrogen receptor alpha (ER-alpha) signaling pathway using the BG1 cell line (AID 743080; calls by dose curve;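 note: BG1 cells stimulated with 17beta-estradiol alongside compound; nearly all actives have a fitted effect of over 25% in size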; note: potency is the fitted concentration of half-maximal effect). Particulars: BG1Luc4E2 ERE-luciferase antagonist mode, luminescence; series mostly up to 70.3 µM. A digest of the protocol: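 Readout is ONE-Glo luminescence, taken 30 min at room temperature after reagent addition, preceded by a CellTiter-Fluor viability read; BG1-Luc-4E2 cells had received compound and 17beta-estradiol for 21.5 h at 37 C.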

Experiment [9] can be described thus: qHTS assay to identify small molecule antagonists of the thyroid receptor (TR) signaling pathway (AID 743065). Note: nearly all actives have a fitted effect of over 55% in size. Note: potency is the fitted concentration of half-maximal effect. Particulars: GH3.TRE-Luc, T3-stimulated luciferase inhibition, 23.5 h; series mostly up to 70.3 µM. A digest of the protocol:
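GH3.TRE-Luc rat pituitary cells (two TREs driving luciferase) were dosed with compound, then stimulated with 1 nM T3 (final) for 23.5 h at 37 C. ONE-Glo luminescence was the read-out, with CellTiter-Fluor fluorescence as the cytotoxicity counter-screen.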

Results filed as inconclusive are left out. Active and inactive are the calls of the source. Unless noted, calls come from the whole dose curve; as a rule, active = well fitted curve in the direction sought with a large enough effect in the repeat runs; inconclusive = weak or mixed curves; inactive = no such curve, though single readings can be large; an effect the other way counts as inactive or inconclusive.

Sequence of Estrogen receptor (Homo sapiens) (P03372 whole entry, looked up): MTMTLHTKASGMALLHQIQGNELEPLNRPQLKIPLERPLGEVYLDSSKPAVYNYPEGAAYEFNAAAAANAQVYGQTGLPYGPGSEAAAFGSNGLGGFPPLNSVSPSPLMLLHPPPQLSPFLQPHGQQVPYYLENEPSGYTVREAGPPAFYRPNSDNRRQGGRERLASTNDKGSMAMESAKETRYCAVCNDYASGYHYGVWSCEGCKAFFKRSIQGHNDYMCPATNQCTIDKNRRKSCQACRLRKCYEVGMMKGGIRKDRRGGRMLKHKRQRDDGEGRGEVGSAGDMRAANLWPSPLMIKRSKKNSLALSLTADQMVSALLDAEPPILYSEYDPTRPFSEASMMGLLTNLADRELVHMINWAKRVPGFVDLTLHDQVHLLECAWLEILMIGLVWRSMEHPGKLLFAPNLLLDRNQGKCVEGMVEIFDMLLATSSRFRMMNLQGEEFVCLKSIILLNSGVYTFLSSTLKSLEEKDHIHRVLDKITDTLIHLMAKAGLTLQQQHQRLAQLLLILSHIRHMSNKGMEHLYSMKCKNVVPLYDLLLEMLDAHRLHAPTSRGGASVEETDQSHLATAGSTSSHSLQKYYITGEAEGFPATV

Regarding `C[C@@H](O[C@H]1OCCN(Cc2n[nH]c(=O)[nH]2)[C@H]1c1ccc(F)cc1)c1cc(C(F)(F)F)cc(C(F)(F)F)c1`, the Potency in experiment [1] is 13.3 µM (active); with Aromatase (Homo sapiens), 29.8 µM (active). Also, the Potency result in experiment [2] is “inactive”.
In the case of `CCCCCCCCCCCCCCN(CCO)CCO`, the Potency in experiment [1] was 19.3 µM (active); in [4] it was 54.9 µM (active); with Aromatase (Homo sapiens) it was 27.3 µM (active). In experiment [3], the outcome was inactive. The Potency entry in experiment [2] is “inactive”.
On to `COc1cc(Nc2c(C#N)cnc3cc(OCCCN4CCN(C)CC4)c(OC)cc23)c(Cl)cc1Cl`, for which the Potency was 11.9 µM (active) in experiment [1], 26.8 µM (active) in [4] and 26.6 µM (active) in the experiment with Aromatase (Homo sapiens).
Take `COC(=O)CS`: the Potency entry in [1], in [5], in experiment [4], in experiment [6], in experiment [7] and in [8] was “inactive” in each case. For the same compound, the Potency result (in experiment [2]; in the experiment with Aromatase (Homo sapiens)) was “inactive” each time.
Consider `C[C@@H]1CN(CCCn2c3ccccc3c3ccccc32)C[C@H](C)N1`, for which the Potency in [1] is 10.6 µM (active). In addition, in experiment [2], the Potency result was “inactive”.
As for `Oc1ccc(Cl)c2cccnc12`, the Potency in [1] is 7.5 µM (active); with Aromatase (Homo sapiens), 3.35 µM (active). For the same compound, the Potency entry in experiment [4], in [6], in experiment [7], in [8] and in [2] was “inactive” in each case.
For `Nc1cccc2c1CN(C1CCC(=O)NC1=O)C2=O` (stereo not drawn), the Potency result in [9], in [5], in [4], in experiment [6], in experiment [7] and in experiment [8] was “inactive” throughout. In addition, the Potency result (in experiment [2]; with Aromatase (Homo sapiens)) was “inactive” each time. In addition, the compound was classed as inactive in experiment [3].
Regarding `CCOC(C)=O`, the Potency result in experiment [9], in [5], in experiment [4], in experiment [6], in [7] and in [8] was “inactive” each time. Moreover, the Potency result (in [2]; with Aromatase (Homo sapiens)) was “inactive” in each case. Moreover, the call in [3] was inactive.
Regarding `O[C@@H]1CO[C@H]2[C@@H]1OC[C@@H]2O`, the Potency entry in experiment [9], in [5], in [4], in experiment [6], in [7] and in experiment [8] was “inactive” each time. Moreover, the Potency result (in experiment [2]; in the experiment with Aromatase (Homo sapiens)) was “inactive” throughout. In [3], the result was inactive.
In the case of `O=C(O)c1ccc(OCCCOc2ccc(C(=O)O)cc2)cc1`, the Potency result (in [1]; in experiment [4]; in experiment [2]; with Aromatase (Homo sapiens)) was “inactive” throughout.
As to `COc1ccccc1Oc1c(NS(=O)(=O)c2ccc(C(C)(C)C)cc2)nc(-c2ncccn2)nc1OCCO`, the Potency result in experiment [1], in experiment [5], in experiment [6], in [7], in [8] and in experiment [2] was “inactive” throughout. Also, the Potency result in the experiment with Aromatase (Homo sapiens) is “inactive”.
Turning to `O=[N+]([O-])c1ccc(Nc2ccc(Nc3ccccc3)c(S(=O)(=O)O)c2)c([N+](=O)[O-])c1`, in experiment [1], the Potency was 48.6 µM (active). In experiment [3], the result was inactive. Also, the Potency entry (in experiment [4]; with Aromatase (Homo sapiens)) was “inactive” each time.
For `CC(C)C(O)(c1ccc(OC(F)(F)F)cc1)c1cncnc1` (stereo not drawn), the Potency entry (in [1]; in experiment [4]; in [2]; with Aromatase (Homo sapiens)) was “inactive” in each case. The compound was classed as inactive in [3].
Consider `Cc1ccc(OC(=O)c2ccccc2O)cc1`, for which the Potency entry (in [1]; in experiment [4]; in experiment [2]; with Aromatase (Homo sapiens)) was “inactive” throughout. Also, the compound was classed as inactive in experiment [3].
Take `O=C1c2ccccc2C(=O)C1(O)O`: the Potency in experiment [9] was 54.8 µM (active). The call in [3] was inactive. For the same compound, the Potency result in experiment [5], in experiment [4], in experiment [6], in experiment [7], in experiment [8] and in experiment [2] was “inactive” each time.
On to `CC1(C)[C@@H](OC(=O)CCC(=O)O)CC[C@]2(C)[C@H]3C(=O)C=C4[C@@H]5C[C@@](C)(C(=O)O)CC[C@]5(C)CC[C@@]4(C)[C@]3(C)CC[C@@H]12`, for which the Potency entry (in experiment [1]; in experiment [4]; in experiment [2]; with Aromatase (Homo sapiens)) was “inactive” each time. Further, the call in experiment [3] was inactive.
With `CC(=O)NC1(c2cccc(F)c2)CCN(CC[C@@]2(c3ccc(Cl)c(Cl)c3)CN(c3ccccc3)C(=O)CO2)CC1`, the values for the Potency in experiment [1], in experiment [4] and in experiment [8] were 7.72 µM (active), 39 µM (active) and 54.6 µM (active), respectively. Moreover, in experiment [6], the Potency result was “inactive”.
On to `O=C1c2ccccc2C(=O)C1c1ccc(Br)cc1`, for which the Potency result in [1], in experiment [5], in experiment [4], in experiment [6], in experiment [7] and in experiment [8] was “inactive” each time. The Potency entry (in experiment [2]; with Aromatase (Homo sapiens)) was “inactive” each time.
For `CCCC(C(=O)OCCN(CC)CC)(c1ccccc1)c1ccccc1`, the Potency in experiment [1] is 23.7 µM (active). The Potency result in [5], in [4], in experiment [6], in experiment [7] and in experiment [8] was “inactive” throughout.
Take `CC(C)(C)C(=O)C(=O)O`: the Potency result in [9], in experiment [5], in experiment [4], in experiment [6], in experiment [7] and in experiment [8] was “inactive” in each case. The Potency entry (in [2]; with Aromatase (Homo sapiens)) was “inactive” throughout. In addition, the compound was classed as inactive in [3].
For `CCOC(=O)c1ccc(I)cc1`, the Potency entry in [9], in experiment [5], in experiment [4], in experiment [6], in [7] and in experiment [8] was “inactive” throughout. Further, the Potency entry (in experiment [2]; with Aromatase (Homo sapiens)) was “inactive” in each case. Besides, the call in experiment [3] was inactive.
`COC(=O)CCS`: the Potency result in [9], in experiment [5], in experiment [4], in [6], in [7] and in experiment [8] was “inactive” in each case. The Potency entry (in [2]; with Aromatase (Homo sapiens)) was “inactive” throughout. Besides, in experiment [3], the result was inactive.
Consider `c1ccc2sc(SN(C3CCCCC3)C3CCCCC3)nc2c1`, for which, in experiment [9], the Potency is 21.4 µM (active). Besides, the outcome in experiment [3] was inactive. The Potency result in experiment [5], in [4], in [6], in experiment [7], in experiment [8] and in experiment [2] was “inactive” throughout. Further, the Potency result in the experiment with Aromatase (Homo sapiens) was “inactive”.
For `Cc1ccc(Cl)c(Nc2ccccc2C(=O)O)c1Cl`, the Potency entry (in experiment [1]; in experiment [6]; in experiment [7]; in [8]; in experiment [2]; in the experiment with Aromatase (Homo sapiens)) was “inactive” throughout. Further, the compound was classed as inactive in [3].
Consider `C[C@@H](CN(C)C)CN1c2ccccc2Sc2ccccc21`, for which, in experiment [9], the Potency was 10.1 µM (active). The compound was called inactive in [3]. Moreover, the Potency entry in [5], in [4], in [6], in experiment [7], in [8] and in [2] was “inactive” in each case. Besides, in the experiment with Aromatase (Homo sapiens), the Potency entry was “inactive”.
